# In PubChem BioAssay (EPA / NIEHS):
# “And” between values parts separate entries of the source, which are not always exact repeats. Equal entries are not always repeated. The source made the active and inactive calls. How the source made its calls: active means hit-call score of the fitted dose curve at least 0.9, where 1 is the maximum; inactive means score below 0.9.
# Test system: TTR (gene 7276)
# Test: CCTE_GLTED_hTTR_0.125uM: CCTE's human Transthyretin (hTTR) Inhibition Assay, with 0.125uM TTR, Great Lakes Toxicology and Ecology Division (GLTED) Lab (AID 2284431);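 further: hits lower the fluorescence signal relative to DMSO baseline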
# How it was run: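 Cell-free displacement of ANSA probe from 0.125uM TTR after 2 h incubation with chemical. Fluorescence read at 380 nm excitation/475 nm emission; loss of signal relative to DMSO indicates T4-site displacement.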
row,Compound,AC50
1,CCC(C)(c1ccc(O)cc1)c1ccc(O)cc1,9.26 µM (active)
2,CC(C)(c1ccccc1)c1ccc(O)cc1,0.888 µM (active)
3,Cc1cc(-c2ccc(N)c(C)c2)ccc1N,92.7 nM (active) and 178 nM (active)
4,NS(=O)(=O)C(F)(F)C(F)(F)C(F)(F)C(F)(F)C(F)(F)C(F)(F)C(F)(F)C(F)(F)F,0.683 µM (active)
5,O=S(=O)(O)C(F)(F)C(F)(F)C(F)(F)C(F)(F)F,2.08 µM (active)
6,O=C(O)C(F)(F)C(F)(F)C(F)(F)C(F)(F)C(F)(F)F,1.92 µM (active)
7,O=NN(c1ccccc1)c1ccccc1,14.2 µM (active)
8,O=C(O)C(F)(F)C(F)(F)C(F)(F)C(F)(F)C(F)(F)C(F)(F)C(F)(F)C(F)(F)F,0.21 µM (active)
9,O=C(O)C(F)(F)C(F)(F)C(F)(F)C(F)(F)C(F)(F)C(F)(F)C(F)(F)C(F)(F)C(F)(F)F,0.646 µM (active)
10,CCC(C)c1cc([N+](=O)[O-])cc([N+](=O)[O-])c1O (stereo unspecified),0.0883 µM (active)
11,Cc1cc(O)ccc1Cl,20.5 µM (active)
12,Clc1ccc(C(Cl)(Cl)Cl)cc1,1.04 µM (active)
13,Oc1ccc(C(c2ccc(O)cc2)(C(F)(F)F)C(F)(F)F)cc1,2.53 µM (active)
14,CCCCCCCCCc1ccc(O)cc1,3.03 µM (active)
15,CC(c1ccc(O)cc1)(c1ccc(O)cc1)c1ccc(O)cc1,1.48 µM (active)
16,O=S(=O)(O)C(F)(F)C(F)(F)C(F)(F)C(F)(F)C(F)(F)C(F)(F)F,0.0856 µM (active)
